From PubChem BioAssay (NCI) come the findings set out here.

A short description of the test: NCI Yeast Anticancer Drug Screen. Data for the rad18 strain (AID 177). As to conditions: S. cerevisiae rad18 mutant growth inhibition, stronger effect = higher value. As to the method: Growth inhibition of yeast strains with defined genetic alterations is measured as a screen for potential anti-cancer activity. Selected strains with alterations in DNA damage repair or cell cycle control were exposed to compounds and growth inhibition was measured relative to vehicle treated controls. The strain used in this assay is rad18

About 79,000 compounds went through this panel and 15% of them were active in at least one assay; those are over-represented in the sample as a whole. The source made the active and inactive calls. Rule as the data show it: active = growth inhibition above about 70%; inactive = the rest.

Take `CC(C(=O)N1C(=O)N(C(=O)C(C)C(O)c2ccccc2)C2CCCCC21)C(O)c1ccccc1` (stereo not given): the growth inhibition (at 1.2 µM) was 2% (inactive); the growth inhibition (at 3.7 µM) is 4% (inactive); the growth inhibition (at 11.0 µM) is 5% (inactive); the growth inhibition (at 33.0 µM) is 20% (inactive); the growth inhibition (at 100.0 µM) was 27% (inactive).

For the molecule `COC(=O)/C(C#N)=C\NC(=S)C(N)=S`, the growth inhibition by setting is: (at 1.2 µM) -4% (inactive); (at 3.7 µM) 16% (inactive); (at 11.0 µM) 53% (inactive); (at 33.0 µM) 99% (active); (at 100.0 µM) 98% (active).

Regarding `O=C1C=C(Br)C(=O)c2ccccc21`, the growth inhibition is 5% (inactive) (at 1.2 µM); 11% (inactive) (at 3.7 µM); 82% (active) (at 11.0 µM); 99% (active) (at 33.0 µM); 98% (active) (at 100.0 µM).

`C[n+]1c(/C=C/c2ccc(/C=N/NC(=O)c3ccc(C(=O)N/N=C/c4ccc(/C=C/c5cn6ccccc6[n+]5C)cc4)cc3)cc2)cn2ccccc21`: the growth inhibition is 46% (inactive) (at 1.2 µM); 98% (active) (at 3.7 µM); 95% (active) (at 11.0 µM); 96% (active) (at 33.0 µM); 93% (active) (at 100.0 µM).

With `CC1=NN(C(=O)c2ccccc2O)C(=O)/C1=C/c1ccco1`, the growth inhibition by setting is: (at 1.2 µM) 0% (inactive); (at 3.7 µM) 17% (inactive); (at 11.0 µM) 48% (inactive); (at 33.0 µM) 86% (active); (at 100.0 µM) 94% (active).

For `CCN1CCC(O)(c2ccc(Oc3ccc(Cl)cc3)cc2)C(C(=O)c2ccc(Oc3ccc(Cl)cc3)cc2)C1` (stereo not given), the growth inhibition was -6% (inactive) (at 1.2 µM); 20% (inactive) (at 3.7 µM); -1% (inactive) (at 11.0 µM); -4% (inactive) (at 33.0 µM); 7% (inactive) (at 100.0 µM).

In the case of `O=P(C(=S)Nc1c(Cl)cccc1Cl)(c1ccccc1)c1ccccc1`, the growth inhibition (at 1.2 µM) was -12% (inactive); the growth inhibition (at 3.7 µM) is -20% (inactive); the growth inhibition (at 11.0 µM) was -22% (inactive); the growth inhibition (at 33.0 µM) is -12% (inactive); the growth inhibition (at 100.0 µM) was 96% (active).

For `Clc1ccc(/C(=C\c2ccccc2)Cn2ccnc2)cc1`, the growth inhibition was 46% (inactive) (at 1.2 µM); 64% (inactive) (at 3.7 µM); 81% (active) (at 11.0 µM); 93% (active) (at 33.0 µM); 92% (active) (at 100.0 µM).
